# Source: PubChem BioAssay
# Active and inactive are the calls of the source. Unless noted, no rule for the calls is given here.
# Assays:
# [1] = resazurin metabolic signal in HepG2 cells – cell-based, resazurin fluorescence, 24 h, PK04 Diversity Set, profiling panel (AID 1172); settings: HepG2 viability, higher = more signal
# [2] = budding yeast growth changes without added modifier – OD600, strain BY4716, 24 h, basal condition, primary screen (AID 1173); settings: S. cerevisiae BY4716 growth, OD600, 24 h; higher = more signal, called active from +8 up or from −8 down
# [3] = viability profiling in MM1S myeloma cells – cell-based, resazurin fluorescence, basal, 24 h, PK04 Diversity Set, profiling panel (AID 1174); settings: higher = more signal, called active from +8 up or from −8 down;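 also: MM1S multiple myeloma cell line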
# [4] = target: Dihydroorotate dehydrogenase (quinone), mitochondrial (Plasmodium falciparum (isolate 3D7)) (UniProt Q08210); assay: inhibition of P. falciparum DHODH – biochemical, C-terminal His tag, absorbance 600 nm, primary screen (AID 1175); settings: PfDHODH enzyme, DCIP absorbance 600 nm; higher = more signal, called active from +8 up or from −8 down;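 also: recombinant parasite enzyme with a five histidine tag at its C terminus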
# Chain of Dihydroorotate dehydrogenase (quinone), mitochondrial (Plasmodium falciparum (isolate 3D7)) (Q08210 whole entry, looked up): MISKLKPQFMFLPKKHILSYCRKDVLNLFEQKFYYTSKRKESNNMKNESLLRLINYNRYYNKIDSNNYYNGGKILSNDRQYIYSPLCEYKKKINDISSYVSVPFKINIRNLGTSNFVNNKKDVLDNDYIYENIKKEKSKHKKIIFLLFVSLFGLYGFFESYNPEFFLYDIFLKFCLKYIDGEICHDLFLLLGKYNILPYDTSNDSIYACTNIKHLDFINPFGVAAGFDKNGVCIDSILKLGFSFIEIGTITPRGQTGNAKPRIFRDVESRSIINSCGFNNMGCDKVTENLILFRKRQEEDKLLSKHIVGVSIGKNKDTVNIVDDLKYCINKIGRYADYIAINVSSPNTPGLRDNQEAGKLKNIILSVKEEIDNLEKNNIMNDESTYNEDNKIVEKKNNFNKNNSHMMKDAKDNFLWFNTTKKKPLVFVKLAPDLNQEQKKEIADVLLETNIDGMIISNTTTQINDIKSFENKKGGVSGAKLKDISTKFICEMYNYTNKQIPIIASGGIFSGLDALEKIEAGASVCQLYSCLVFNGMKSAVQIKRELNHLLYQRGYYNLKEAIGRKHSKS
# [5] = inhibition of PAO1 biofilm formation – strain PAO1, LB-PBS medium, absorbance 600 nm, primary screen (AID 1176); settings: P. aeruginosa PAO1 growth/biofilm, A600, 12 h; higher = more signal
# [6] = growth modulation of vineyard yeast isolate – strain RM11-1a, OD600, basal, 24 h, primary screen (AID 1177);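 also: cultures grown under basal conditions with no added stressor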; settings: S. cerevisiae RM11-1a growth, OD600, 24 h; higher = more signal, called active from +8 up or from −8 down
# [7] = growth of efflux-deficient E. coli DRC39 – strain DRC39, OD650, 24 h, E. coli filamentation inducers, primary screen (AID 1178);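 also: growth measured as culture turbidity by optical density at 650 nm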; settings: E. coli DRC39 acrAB, higher = more signal, called active from +8 up or from −8 down
# [8] = growth of efflux-deficient E. coli DRC39 – strain DRC39, OD650, 48 h, E. coli filamentation inducers, primary screen (AID 1179);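 also: screen aims at cell division blockers that make cells filament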; settings: E. coli DRC39 delta-acrAB growth, higher = more signal, called active from +8 up or from −8 down
# [9] = viability profiling in RPMI8226 myeloma cells – cell-based, resazurin fluorescence, basal, 24 h, PK04 Diversity Set, profiling panel (AID 1180); settings: higher = more signal;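 also: RPMI8826 multiple myeloma cell line at 5000 cells per well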
# [10] = target: E3 ubiquitin-protein ligase XIAP (Homo sapiens) (UniProt P98170); assay: small molecules binding XIAP protein – biophysical, small-molecule microarray, fluorescence 635 nm, primary screen (AID 1181); settings: higher = more signal;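 also: score merges 667 nm emission and signal to noise over triplicate slides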
# Chain of E3 ubiquitin-protein ligase XIAP (Homo sapiens) (P98170 whole entry, looked up, the tested form may be a part): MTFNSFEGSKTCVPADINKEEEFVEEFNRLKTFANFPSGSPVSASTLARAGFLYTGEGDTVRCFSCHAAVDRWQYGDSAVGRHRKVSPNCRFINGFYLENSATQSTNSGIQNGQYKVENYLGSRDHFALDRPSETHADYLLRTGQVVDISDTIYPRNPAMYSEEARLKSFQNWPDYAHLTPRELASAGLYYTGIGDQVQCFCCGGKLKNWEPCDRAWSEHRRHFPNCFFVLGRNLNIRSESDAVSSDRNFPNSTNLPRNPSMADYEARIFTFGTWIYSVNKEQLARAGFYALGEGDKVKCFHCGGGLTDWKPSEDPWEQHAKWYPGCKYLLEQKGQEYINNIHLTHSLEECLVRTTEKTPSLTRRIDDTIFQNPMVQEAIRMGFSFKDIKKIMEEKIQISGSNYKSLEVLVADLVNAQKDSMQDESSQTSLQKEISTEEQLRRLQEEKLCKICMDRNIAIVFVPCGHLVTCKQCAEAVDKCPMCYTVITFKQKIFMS
# [11] = system: XIP peptide (Xip251-270) binding; assay: XIP fragment 251-270 binding compounds – biochemical, small-molecule microarray, fluorescence 635/667 nm, 0.1 µg/mL protein, primary screen (AID 1182); settings: fluorescent protein binding, 635 nm, higher = more signal, called active from +8 up or from −8 down
# XIP peptide (Xip251-270) = assay: compounds binding XIP fragment 251-270 – biochemical, small-molecule microarray, fluorescence 635/667 nm, 0.5 µg/mL protein, primary screen (AID 1183); settings: fluorescence 635 nm, higher = more signal
# [12] = blood-stage malaria parasite viability loss – strain 3D7, DAPI fluorescence, 100 nL, primary screen (AID 1184);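 also: parasites grown inside human red blood cells in medium with human serum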; settings: P. falciparum 3D7 growth, 3 d, higher = more signal
# [13] = target: Homeobox protein Hox-A13 (Mus musculus) (UniProt Q62424); assay: disruptors of Hoxa13 oligonucleotide interaction – biochemical, fluorescence polarization, labeled oligonucleotide, primary screen (AID 1185); settings: Hoxa13:DNA binding, 15 min, higher = more signal, called active from +8 up or from −8 down
# Chain of Homeobox protein Hox-A13 (Mus musculus) (Q62424 whole entry, looked up): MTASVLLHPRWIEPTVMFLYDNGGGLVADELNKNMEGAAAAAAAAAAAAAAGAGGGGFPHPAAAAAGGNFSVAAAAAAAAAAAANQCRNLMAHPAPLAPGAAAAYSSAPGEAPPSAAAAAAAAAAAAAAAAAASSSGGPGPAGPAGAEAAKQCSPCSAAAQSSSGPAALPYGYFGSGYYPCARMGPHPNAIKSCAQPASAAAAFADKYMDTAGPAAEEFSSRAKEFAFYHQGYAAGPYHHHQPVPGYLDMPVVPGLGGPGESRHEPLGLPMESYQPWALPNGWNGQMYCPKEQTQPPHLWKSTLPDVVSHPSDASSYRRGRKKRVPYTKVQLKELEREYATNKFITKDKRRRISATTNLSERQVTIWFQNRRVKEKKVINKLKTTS
# [14] = blockers of DNA damage checkpoint Chk1 activation – imaging, HeLa, hydroxyurea, phospho-Chk1 antibody, percent positive cells, primary screen (AID 1186); settings: hydroxyurea-induced phospho-Chk1 immunofluorescence imaging, higher = more signal
# [15] = blockers of DNA damage checkpoint Chk1 activation – imaging, HeLa, hydroxyurea, phospho-Chk1 nuclear intensity, primary screen (AID 1187); settings: hydroxyurea-induced phospho-Chk1 immunofluorescence imaging, higher = more signal
Structure (SMILES),z-score [1],z-score [2],z-score [3],composite z-score [4],z-score [5],z-score [6],z-score [7],z-score [8],z-score [9],composite z-score [10],composite z-score [11],composite z-score (XIP peptide (Xip251-270)),z-score [12],z-score [13],z-score [14],z-score [15]
COC(=O)[C@@]1(Cc2ccc(F)cc2)[C@H]2c3cc(C(=O)N(C)C)n(Cc4ccc(C)o4)c3C[C@H]2CN1C(=O)c1ccccc1,-0.0869,0.241 (inactive),0.003 (inactive),-0.631 (inactive),0.467 (inactive),-0.0282 (inactive),-0.359 (inactive),-0.192 (inactive),-0.0803,1.87,1.66 (inactive),0.665,-1.44,-2.94 (inactive),0.262 (inactive),-0.0286 (inactive)
O=C1[C@H]2C=C(Br)[C@H](C[C@@H]2OCCCCCCO)[C@@]12CO2,-0.629,-1.3 (inactive),-1.43 (inactive),0.571 (inactive),0.756 (inactive),0.414 (inactive),-0.748 (inactive),-0.602 (inactive),-0.899,-0.395,-0.358 (inactive),-0.777,-0.355,-1.84 (inactive),0.73 (inactive),0.231 (inactive)
C[N+](C)(C)CCCC[C@@H]1NC(=O)[C@@H]2C[C@H](C(=O)NCCCCCN)[C@H](c3ccc(O)cc3)N2C1=O,0.236,-0.812 (inactive),0.883 (inactive),-2.28 (inactive),1.11 (inactive),-3.02 (inactive),1.08 (inactive),1.48 (inactive),0.555,0.346,0.941 (inactive),0.831,0.117,-0.32 (inactive),-0.661 (inactive),-0.154 (inactive)
COCCCNC(=O)[C@@H]1c2ccccc2C(=O)N(Cc2ccccc2)[C@H]1c1ccc(CO)cc1,0.0319,-0.141 (inactive),0.0771 (inactive),-0.62 (inactive),0.0993 (inactive),-0.575 (inactive),0.38 (inactive),0.0879 (inactive),0.279,-0.0663,-0.267 (inactive),0.401,0.207,-1.77 (inactive),-0.0813 (inactive),-0.452 (inactive)
COc1ccc(C(=O)Nc2ccc(CN3C(=O)[C@]4(O[C@H](CC(=O)N5CCC[C@H]5CO)[C@@H]([Si](C)(C)c5ccc(OC)cc5)[C@@H]4C)c4ccccc43)cc2)cc1,-1.79,0.082 (inactive),-2.05 (inactive),-2.56 (inactive),0.0245 (inactive),0.557 (inactive),-0.0895 (inactive),-0.381 (inactive),-4.49,-0.361,0.731 (inactive),0.76,0.0279,-2.62 (inactive),0.303 (inactive),0.493 (inactive)
